Experimental data: the supplement of paper PMC13380429
A number with no mark means an inactive call.

system: Vero E6 infected with SARS-CoV-2; assay: inhibition of SARS-CoV-2 cytopathic effect; higher = more antiviral protection, active = above 15; settings: 100 nM; 48 h

| Structure (SMILES) | inhibition of SARS-CoV-2 cytopathic effect |
| --- | --- |
| CC(C)NCC(O)c1ccccc1Cl (configuration not stated) [clorprenaline] | 0.74% |
| C[C@@H](c1ncncc1F)[C@](O)(Cn1cncn1)c1ccc(F)cc1F [voriconazole] | -2.48% |
| O=C(O)C1=CCNCC1 [isoguvacine] | 0.98% |
| Oc1cc2c(cc1O)CN(C(=S)NCCc1ccc(Cl)cc1)CCC2 [capsazepine] | -0.11% |
| Cn1cnc2c(F)c(Nc3ccc(Br)cc3F)c(C(=O)NOCCO)cc21 [binimetinib] | -9.91% |
| CN(C)/C=N/c1c(I)cc(I)c(CCC(=O)O)c1I [iopodic-acid] | -0.76% |
| O=C(CBr)N1CC([N+](=O)[O-])([N+](=O)[O-])C1 | -1.43% |
| N#Cc1cn([C@@H]2O[C@H](CO)[C@@H](O)[C@H]2O)c2ncnc(N)c12 [toyocamycin] | 4.68% |

same assay, conditions: 833.33 nM; 48 h

| Structure (SMILES) | inhibition of SARS-CoV-2 cytopathic effect |
| --- | --- |
| Nc1nc(N)nc(NC2CC2)n1 [cyromazine] | 2.37% |
| CC(C)(C)NC(=O)N[C@H](C(=O)N1C[C@H]2[C@@H]([C@H]1C(=O)NC(CC1CCC1)C(=O)C(N)=O)C2(C)C)C(C)(C)C (some centres not stated) [Boceprevir] | -1.99% |
| COc1cc2c(cc1OC)-c1cc3nc4ccccc4nc3n1C(C)(C)C2 | -2.74% |
| CCOc1cc([C@@H](CS(C)(=O)=O)N2C(=O)c3cccc(NC(C)=O)c3C2=O)ccc1OC [apremilast] | -0.47% |
| C=C1/C(=C\C=C2/CCC[C@]3(C)[C@@H]([C@H](C)CCCC(O)(C(F)(F)F)C(F)(F)F)CC[C@@H]23)C[C@@H](O)C[C@@H]1O [falecalcitriol] | 0.88% |
| C1CCN2C[C@@H]3C[C@@H](CN4CCCC[C@@H]34)[C@H]2C1 [sparteine-sulfate] | 1.05% |
| O=C(N[C@@H]1CC[C@@H](c2cccc(F)c2F)CN(CC(F)(F)F)C1=O)N1CCC(n2c(=O)[nH]c3ncccc32)CC1 [telcagepant] | 2.53% |
| CC#CCC(C)[C@H](O)/C=C/[C@@H]1[C@H]2C/C(=C/CCCC(=O)O)C[C@H]2C[C@H]1O (some centres not stated) [iloprost] | -2.21% |
| O=C(NNc1nc2cc(F)ccc2n2cccc12)c1cnccn1 | 0.71% |
| O=C(c1ccc(C(=O)N2CCC(N3CCCC3)CC2)c(Nc2ccccc2)c1)N1CCC(N2CCCC2)CC1 | -4.9% |
| COc1cc(NS(=O)(=O)c2ccc(N)cc2)nc(OC)n1 [sulphadimethoxine] | -1.94% |
| Cn1nc(C(C)(C)C)cc1C(=O)N[C@@H](Cc1cccc(Cl)c1)C(=O)NCC#N [cathepsin-inhibitor-1] | -5.37% |
| CCCCC[C@H](O)/C=C/[C@H]1[C@H](O)CC(=O)[C@@H]1CCCCCCC(=O)O [alprostadil] | -3.27% |
| Oc1cc(Cl)ccc1Oc1ccc(Cl)cc1Cl [triclosan] | -0.77% |
| COc1cc(C2Oc3cc([C@H]4Oc5cc(O)cc(O)c5C(=O)[C@@H]4O)ccc3OC2CO)ccc1O (some centres not stated) [silibinin] | -1.29% |
| CC(C)(C)c1nc(-c2cccc(NS(=O)(=O)c3c(F)cccc3F)c2F)c(-c2ccnc(N)n2)s1 [dabrafenib] | -1.77% |
| Clc1cccc(SC2CCNCC2)n1 [anpirtoline] | 0.38% |
| Clc1ccc(COC(Cn2ccnc2)c2ccc(Cl)cc2Cl)c(Cl)c1 (configuration not stated) [miconazole] | 0.7% |
| O=C(NC1(c2ccccc2)CC1)c1c(CN2CCC(N3CCCCC3)CC2)c(-c2cccc(C(F)(F)F)c2)nc2cc(Br)ccc12 | -4.53% |
| O=C(O)/C=C(/CC(=O)O)C(=O)O [cis-aconitic-acid] | -2.25% |
| CC(C)OC(=O)C1=CN(C(=O)c2ccc(F)c(F)c2)CC(C)(C)c2c1[nH]c1ccccc21 | -4.11% |
| C[C@H](Cc1cc2c(c(C(N)=O)c1)N(CCCO)CC2)NCCOc1ccccc1OCC(F)(F)F [silodosin] | 2.24% |
| O=C(O)c1cc(/N=N/c2ccc(S(=O)(=O)Nc3ccccn3)cc2)ccc1O [sulfasalazine] | -1.38% |
| CCCN(CCC)C(=O)C(CCC(=O)O)NC(=O)c1ccccc1 (configuration not stated) [proglumide] | 2.34% |
